Data as given in article PMC4336329 (PLoS ONE, 2015).
Among all 310,000 compounds or so, about 14,000 (4.5%) showed an effect of 50% or more. The effect is printed as a negative number. The sample as a whole holds a higher share of strong results than the screen did.

biological target: human ether-à-go-go-related gene (hERG) potassium channel (human, UniProt Q12809); experiment: primary screen, population patch clamp on CHO cells stably expressing hERG; higher = less effect of the substance
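Also: peak tail current of the secondary pulse compared with the same well before compound.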

human ether-à-go-go-related gene (hERG) potassium channel, sequence (Q12809 whole entry, looked up): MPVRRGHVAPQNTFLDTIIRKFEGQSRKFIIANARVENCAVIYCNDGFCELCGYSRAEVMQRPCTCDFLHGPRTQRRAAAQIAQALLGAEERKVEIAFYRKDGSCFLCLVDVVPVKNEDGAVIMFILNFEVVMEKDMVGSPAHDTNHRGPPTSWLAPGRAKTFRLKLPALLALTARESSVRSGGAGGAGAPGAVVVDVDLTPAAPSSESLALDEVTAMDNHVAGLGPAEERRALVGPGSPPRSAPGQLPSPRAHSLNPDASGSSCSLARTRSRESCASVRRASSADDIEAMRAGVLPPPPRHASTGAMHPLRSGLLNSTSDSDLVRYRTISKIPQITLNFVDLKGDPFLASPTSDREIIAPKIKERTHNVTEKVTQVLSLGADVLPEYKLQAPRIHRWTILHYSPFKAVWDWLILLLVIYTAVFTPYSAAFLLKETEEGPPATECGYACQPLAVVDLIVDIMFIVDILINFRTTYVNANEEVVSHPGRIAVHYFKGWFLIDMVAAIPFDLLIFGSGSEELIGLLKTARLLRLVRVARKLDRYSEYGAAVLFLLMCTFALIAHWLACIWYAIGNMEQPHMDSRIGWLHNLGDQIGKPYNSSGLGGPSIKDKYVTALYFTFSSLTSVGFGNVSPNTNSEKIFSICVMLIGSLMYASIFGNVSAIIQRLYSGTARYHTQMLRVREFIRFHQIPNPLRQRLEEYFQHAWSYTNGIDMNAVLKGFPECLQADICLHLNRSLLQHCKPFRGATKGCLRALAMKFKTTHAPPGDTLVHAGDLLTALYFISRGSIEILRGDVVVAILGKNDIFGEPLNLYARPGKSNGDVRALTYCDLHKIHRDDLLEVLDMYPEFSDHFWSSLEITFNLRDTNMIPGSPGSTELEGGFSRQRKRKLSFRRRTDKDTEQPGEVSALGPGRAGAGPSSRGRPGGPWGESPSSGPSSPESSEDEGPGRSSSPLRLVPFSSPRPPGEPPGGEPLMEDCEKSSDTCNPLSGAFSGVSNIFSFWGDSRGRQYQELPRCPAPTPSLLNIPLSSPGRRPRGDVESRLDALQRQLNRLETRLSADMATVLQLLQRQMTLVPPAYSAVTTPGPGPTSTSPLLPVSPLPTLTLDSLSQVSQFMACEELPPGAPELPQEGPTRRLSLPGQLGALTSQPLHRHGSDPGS

Compound	hERG current change (%, negative = inhibition) at 10uM [%]
CCCN(CCC)Cc1c(C(=O)OCC)nnn1-c1nonc1N	-12.7
CCSc1nnc2c(Cl)cc(Cl)cn12	5.28
S=C(Nc1ccccc1Cl)NC1CC2CCCC(C1)N2C1CC1 (centres unmarked)	-23.8
CC(Oc1ccccc1)C(=O)Nc1cccc([N+](=O)[O-])c1 (centres unmarked)	-22
COc1ccc(/C(C)=N\n2cnnc2)cc1	6.86
COc1ccc(CCNC(=O)C2CCCN2C(=O)Nc2cccc(C(C)=O)c2)cc1OC (centres unmarked)	-3.26
CCN1C(=O)CC(NCc2ccc3c(c2)OCO3)C1=O (centres unmarked)	-9.23
CCOC(=O)C1C(=O)C=C(c2ccc(NS(C)(=O)=O)cc2)CC1c1ccco1 (centres unmarked)	-80.3
CCn1c(SCC(=O)N/N=C/C=C\c2ccco2)nc2ccccc21	-9.42
CC(C)Nc1oc(-c2cccc3ccccc23)nc1C#N	2.18
Cc1ccc(C(=O)O/N=C(\N)c2nonc2N)cc1	-8.67
COC(=O)C1NN=C(C(=O)c2ccc(Br)cc2)C1c1cccc(Br)c1 (centres unmarked)	2.42
CC1(OC(=O)C2CCCC2)C(=O)C=C2C=C(c3ccsc3)N(C3CCCCC3)C=C2C1=O (centres unmarked)	-15.8
O=C(c1ccc(Br)cc1)N1CCC(C(=O)N2CCN(Cc3ccccc3)CC2)CC1	-60.1
c1ccc2c3c([nH]c2c1)C1(CCNCC1)NCC3	-6.06
Clc1ccc(CNc2ncccn2)cc1	13.5
COc1ccc(C(CNC(=O)C(C)c2ccc3cc(OC)ccc3c2)N(C)C)cc1 (centres unmarked)	-7.44
Cc1cc(Cl)ccc1C(=O)C1CCCN(C(=O)c2snnc2C)C1 (centres unmarked)	-56.1
C#Cc1ccc([C@H]2C=C(C(=O)O)O[C@@H](OCc3ccc(CO)cc3)C2)cc1	9.26
O=C(CC(Cc1ccccc1)C(=O)O)Nc1ccccc1 (centres unmarked)	25.2
Cc1ccsc1/C=N/NC(=O)CN1CCN(Cc2ccccc2)CC1	-8.1

Compound	hERG current change (%, negative = inhibition) at 10uM [%]
NNC(=O)c1cncn1-c1ccc(F)cc1	23.7
c1csc(CNc2ncnc3nc[nH]c23)c1	-2.79
Cc1ccc(S(=O)(=O)N(CCCO)CC(O)CON=C2c3ccccc3-c3ccccc32)cc1 (centres unmarked)	14.4
COc1ccc(NC(=O)C23CC4CC(C2)CC(n2cnc(Br)n2)(C4)C3)c(C)c1	-9.06
CCCN(C(=O)c1cn(-c2ccccc2)nc1-c1ccc(OC)cc1)C1CCS(=O)(=O)C1 (centres unmarked)	-22.8
CCN(CC(=O)N1CCCC1)S(=O)(=O)c1ccc(Br)cc1	13.5
Fc1ccc(-c2csc(N3CCSCC3)n2)cc1	17.6
CCOc1ccc(S(=O)(=O)NCCC(=O)NC2CCN(Cc3ccccc3)CC2)cc1	-21.8
CC(=O)Nc1cccc(NC(=O)CSc2nc(=O)n(CCCN3CCOCC3)c3c2CCC3)c1	0.499
COc1ccc([N+](=O)[O-])cc1N(CC(O)CN1CCOCC1)S(=O)(=O)c1ccccc1 (centres unmarked)	20
O=C(CSc1nc(=O)n(CCCN2CCOCC2)c2c1CCC2)Nc1ccc([N+](=O)[O-])cc1	-60.4
COc1ccc(CN2CCCC(C(=O)c3cccc(Cl)c3)C2)cc1 (centres unmarked)	-57.4
Cc1nc2ccc(-c3nc4ccccc4[nH]3)cc2[nH]1	7.78
O=C(N/N=C/c1cccc([N+](=O)[O-])c1)C1CC(=O)N(c2ccc(F)cc2)C1 (centres unmarked)	-65.8
Cc1ccc(-c2c(C)sc3nc(CN4CCN(CC(=O)NC5CC5)CC4)[nH]c(=O)c23)cc1	-71.5
Cc1cc(C)n(Cc2ccc(C(=O)Nc3ccc(Br)cc3C)o2)n1	-19.4
Cc1cccc(CSCCNC(=O)c2ccc(N(C)S(=O)(=O)c3ccccc3)cc2)c1	-4.05
CCC(C)NC(=O)C1CCN(S(=O)(=O)c2ccc(-n3cnnn3)cc2)CC1 (centres unmarked)	3.26
CCCCCCCN1CCC(=O)N([C@H](CO)Cc2ccccc2)CC1	-78.8
O=C(c1ccc(F)cc1)N1CCN(C2=NS(=O)(=O)c3ccccc32)CC1	-15.8
